Source: PubChem BioAssay (Tox21)
Results filed as inconclusive are left out. A call without a number means that no potency is given here. Unmarked numbers belong to inactive results. Active and inactive are the calls of the source. The call rests on the fitted dose curve; in most records, active means well fitted cell-killing curve with a large enough effect in the repeat runs; inconclusive means weak or mixed curves, or effect the other way; inactive means flat fitted curve, though single readings scatter.

Assay: qHTS assay to identify small molecule agonists of the constitutive androstane receptor (CAR) signaling pathway - cell viability counter screen (AID 1224836); further: nearly all actives have a fitted effect of over 45% in size
Conditions: HepG2-CYP2B6-hCAR viability, CellTiter-Fluor, 23 h, PK11195 added to every well; series mostly up to 92.4 µM
Source text: U.S. Tox21 Program National Center for Advancing Translational Sciences [NCATS] NIH Chemical Genomics Center [NCGC] U.S. Environmental Protection Agency [EPA] National Institutes of Environmental Health Sciences [NIEHS] National Toxicology Program [NTP] U.S. Food and Drug Administration [FDA] Tox21 Assay Overview: The constitutive androstane receptor (CAR) is a nuclear receptor which regulates multiple drug metabolizing enzymes (DMEs) and transporters. Activating CAR will generally increase the transcription and subsequent translation of CYP2B6 and CYP3A4. These two DMEs represent about 50% of the drug metabolizing potential in the body. […] Recently, there have also been studies performed indicating CARs role in energy metabolism and cancer therapy. Therefore, inducing CARs activity could have a potential effect on diabetes and cancer. Identifying environmental toxins and compounds which modulate CAR, through the use of the Tox21 10K compound collection, will be an important step in determining the toxicity and potential therapeutic effects these factors will have on the human body. To differentiate true CAR agonists from cytotoxic substances, the assay is multiplexed with a cell viability assay.
Tox21 Assay Protocol Summary: A double-stable (hCAR and CYP2B6-2.2kb) transfected cell line, derived from human hepatoma (HepG2) cells, was utilized for the duration of the quantitative high-throughput screens. The HepG2-CYP2B6-hCAR cells were dispensed at 2500 cells/4 uL/well in 1536-well white solid bottom plates using a Multidrop Combi. After the assay plates were incubated at 37 C/5% CO2 for 4 hrs, 23 nL of compounds at 15 concentrations (from 5-48 columns) or positive control (from 1 to 4 columns) were transferred to the assay plates using a Pintool station. One uL of PK11195 (final concentration = 0.75 uM) was added, using a Flying Reagent Dispenser, inside each well. After a 23 hr incubation period at 37 C/5% CO2, 1 uL of CellTiter-Fluor reagent was added into each well of the assay plates using a Flying Reagent Dispenser. The fluorescence intensity in the plates was then measured using a ViewLux plate reader.
Potency means the concentration at half of the fitted maximal effect.

Structure (SMILES) | Potency | viability change, negative = cytotoxic
CN(C)CCCN | inactive | –
O=C(O)c1ccc(C(=O)O)cc1 | inactive | –
Cc1ccc(N(C)C)cc1 | inactive | –
OCc1cccnc1 | inactive | –
C#CCN(C)Cc1ccccc1 | inactive | –
CC(C)c1ccc(S(=O)(=O)O)cc1 | inactive | –
N[C@@H](Cc1cc(I)c(Oc2cc(I)c(O)c(I)c2)c(I)c1)C(=O)O | inactive | –
CC(=O)CC(=O)Nc1ccccc1 | inactive | –
CC(C)(C)[C@@H](O)[C@@H](Cc1ccc(Cl)cc1)n1cncn1 | inactive | –
CCCCCCCCCCCCOCCO | inactive | –
CCC(O)OCCCOC (stereo not given) | inactive | –
CC(=O)c1ccccc1 | inactive | –
OC[C@H]1O[C@@](CO)(O[C@H]2O[C@H](CO)[C@@H](O)[C@H](O)[C@H]2O)[C@@H](O)[C@@H]1O | inactive | –
CCCCOC(=O)COc1ccc(Cl)cc1Cl | inactive | –
CCCCCC1=CCCC1=O | inactive | –
COc1ccc(NC(C)=O)cc1N | inactive | –
Nc1cc([N+](=O)[O-])ccc1O | 48.6 µM (active) | –
CCCCCCCC(=O)OC | inactive | –
ON=C1CCCCC1 | inactive | –
O=C(O)c1ccc2c(c1)C(=O)OC2=O | inactive | –

Structure (SMILES) | Potency | viability change, negative = cytotoxic
CSCCC=O | inactive | –
CN(C)CCC(c1ccc(Cl)cc1)c1ccccn1 (stereo not given) | inactive | –
COS(C)(=O)=O | inactive | –
Cc1cccnc1 | inactive | –
CCN(CC)CCCC(C)Nc1ccnc2cc(Cl)ccc12 (stereo not given) | – | -3.22% [at 8.39 µM]
CC1=C(C)S(=O)(=O)CCS1(=O)=O | inactive | –
Cc1ccc(S(N)(=O)=O)cc1 | inactive | –
CC(=O)Nc1ccccc1 | inactive | –
CCCCC(CC)COC(=O)C(C#N)=C(c1ccccc1)c1ccccc1 (stereo not given) | inactive | –
O=C(CC(C(=O)OC1CCCCC1)S(=O)(=O)O)OC1CCCCC1 (stereo not given) | inactive | –
O=[N+]([O-])c1ccc(/C=C/c2ccc([N+](=O)[O-])cc2S(=O)(=O)O)c(S(=O)(=O)O)c1 | inactive | –
O=C=NCCCCCCN=C=O | inactive | –
CCCCCCOCCO | inactive | –
CC1CCC(C(C)C)C(O)C1 (stereo not given) | inactive | –
C=C(C)C(=O)Nc1ccc(Cl)c(Cl)c1 | inactive | –
C[Si](O[Si](C)(C)C)O[Si](C)(C)C | inactive | –
Cc1ccc2oc(=O)ccc2c1 | inactive | –
CCCCCC(N)=O | inactive | –
CC(C)CC(=O)CC(C)C | inactive | –
NNc1nncc2ccccc12 | inactive | –
